Data reported in PubChem BioAssay (NCATS).
Several values for one entry are separate records, joined by “and”; a condition that tells them apart may be missing. Identical values can stand only once. Results filed as inconclusive are left out. Entries that show only a call come without a potency. Activity calls are given as the source filed them. Unless noted, calls come from the whole dose curve; as a rule, active = well fitted curve in the direction sought with a large enough effect; inconclusive = small, poorly fitted or top-dose-only effect, or another doubt; inactive = no such curve, though single readings can be large; an effect the other way counts as inactive or inconclusive.

Experiments:
[1] = qHTS Assay for Lipid Storage Modulators (AID 1519; calls by dose curve); settings: Drosophila S3 cells, BODIPY lipid droplet/cell ratio, laser cytometry, cells loaded with oleic acid
In short: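 Cells seeded at 5,000 per well were treated with compounds over a concentration series and loaded with oleic acid (400 uM, as added). Lipid droplet fluorescence (488 nm excitation, 500-530 nm channel) was read by laser-scanning cytometry and normalized to 20 uM Triacsin C.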

[2] = molecular target: DNA repair nuclease/redox regulator APEX1 (Homo sapiens) (UniProt P27695); assay: qHTS Validation Assay for Inhibitors of the Human Apurinic/apyrimidinic Endonuclease 1 (APE1) (AID 1705;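 note: TAMRA fluorescence gain over two minutes as APE1 cuts a quenched THF abasic duplex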); settings: purified APE1 endonuclease activity, fluorescence, titration; series mostly up to 57.1 µM
Chain of DNA repair nuclease/redox regulator APEX1 (Homo sapiens) (P27695 whole entry, looked up): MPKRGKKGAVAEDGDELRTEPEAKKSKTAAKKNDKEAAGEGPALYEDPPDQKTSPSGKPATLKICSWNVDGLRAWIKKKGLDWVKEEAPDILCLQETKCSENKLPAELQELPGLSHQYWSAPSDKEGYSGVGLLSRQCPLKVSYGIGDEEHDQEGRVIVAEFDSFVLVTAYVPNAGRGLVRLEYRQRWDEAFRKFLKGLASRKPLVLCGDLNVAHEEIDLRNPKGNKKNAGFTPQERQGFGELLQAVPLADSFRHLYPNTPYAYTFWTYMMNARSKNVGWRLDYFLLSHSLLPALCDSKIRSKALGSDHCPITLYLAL
In short: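 Substrate: 50 nM final fluorophore/quencher THF-abasic duplex. Enzyme preincubated with compounds 15 min, RT. Progress derived from fluorescence difference, third minus first kinetic read.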

[3] = qHTS for differential inhibitors of proliferation of Plasmodium falciparum line D10 (AID 1877); settings: series mostly up to 28.7 µM;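 note: parasites grown with compound for 72 h before DNA staining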; note: potency is the fitted concentration of half-maximal effect
[4] = qHTS for differential inhibitors of proliferation of Plasmodium falciparum line W2 (AID 1883); settings: Potency: Plasmodium falciparum W2 proliferation inhibition; series mostly up to 28.7 µM;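 note: parasites grown with compound for 72 h before lysis and staining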; note: potency is the fitted concentration of half-maximal effect
[5] = molecular target: Alpha-galactosidase (Coffea arabica) (UniProt Q42656); assay: Counterscreen for Glucocerebrosidase Inhibitors: qHTS Assay for Coffee Bean alpha-Galactosidase at pH 5.9 (AID 998); settings: coffee bean alpha-galactosidase enzyme assay; series mostly up to 76.9 µM
Chain of Alpha-galactosidase (Coffea arabica) (Q42656 whole entry, looked up): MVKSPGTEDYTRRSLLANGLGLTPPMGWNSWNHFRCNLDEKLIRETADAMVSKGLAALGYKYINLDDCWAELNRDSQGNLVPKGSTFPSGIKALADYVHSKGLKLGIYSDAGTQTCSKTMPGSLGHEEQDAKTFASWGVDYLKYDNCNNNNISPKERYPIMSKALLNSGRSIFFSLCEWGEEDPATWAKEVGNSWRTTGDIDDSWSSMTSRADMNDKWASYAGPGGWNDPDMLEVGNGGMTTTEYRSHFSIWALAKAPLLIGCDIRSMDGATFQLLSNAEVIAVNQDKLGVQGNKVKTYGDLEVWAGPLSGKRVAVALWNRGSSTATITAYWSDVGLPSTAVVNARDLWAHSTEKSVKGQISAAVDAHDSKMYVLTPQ
In short: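 Compounds were titrated from 0.7 nM to 77 uM against green coffee bean alpha-galactosidase (2 nM) using 80 uM fluorogenic 4-methylumbelliferyl substrate. After 20 min at room temperature, reactions were stopped at pH 10 and read by fluorescence.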

[6] = molecular target: Alpha-galactosidase A (Homo sapiens) (UniProt P06280); assay: Counterscreen for Glucocerebrosidase Inhibitors: qHTS Assay for Human alpha-Galactosidase at pH 4.5 (AID 992); settings: purified enzyme, fluorogenic substrate; series mostly up to 76.9 µM
Chain of Alpha-galactosidase A (Homo sapiens) (P06280 whole entry, looked up): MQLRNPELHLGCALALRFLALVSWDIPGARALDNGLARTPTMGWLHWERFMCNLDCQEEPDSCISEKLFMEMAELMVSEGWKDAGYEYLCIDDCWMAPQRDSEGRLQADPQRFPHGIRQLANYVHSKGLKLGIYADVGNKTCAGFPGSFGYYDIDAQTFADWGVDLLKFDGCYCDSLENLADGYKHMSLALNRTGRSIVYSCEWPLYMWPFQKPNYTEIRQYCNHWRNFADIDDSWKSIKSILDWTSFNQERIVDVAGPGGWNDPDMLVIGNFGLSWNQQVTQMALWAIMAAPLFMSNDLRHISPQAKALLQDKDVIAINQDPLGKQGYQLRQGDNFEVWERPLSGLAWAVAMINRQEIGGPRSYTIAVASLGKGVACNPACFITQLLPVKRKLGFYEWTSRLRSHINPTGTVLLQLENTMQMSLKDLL
In short: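 Enzyme at 2 nM final was combined with compound (0.7 nM to 77 uM) and 80 uM 4-methylumbelliferyl alpha-D-galactopyranoside in 50 mM citric acid, 0.005% Tween-20, pH 4.5. After 20 min at room temperature, fluorescence was read (Ex 365/Em 440 nm); AC50 came from Hill fits.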

[7] = molecular target: alpha-glucosidase (Oryza sativa, rice) (UniProt Q653V4); assay: Counterscreen for Glucocerebrosidase Inhibitors: qHTS Assay for Rice alpha-Glucosidase at pH 5.0 (AID 997); settings: rice alpha-glucosidase enzyme activity; series mostly up to 76.9 µM
In short: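 Rice alpha-glucosidase (4 nM final) with 400 uM 4-methylumbelliferyl-alpha-D-glucopyranoside in citrate buffer pH 5.0, 20 min at room temperature, stopped at pH 10; fluorescence 365/440 nm, compounds 0.7 nM–77 uM, AC50 from Hill fits.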

[8] = Validation of Assay for Modulators of Lamin A Splicing (AID 1459; active = well fitted curve in the direction sought with a large enough effect in the signal ratio; the % refers to the signal ratio;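 note: cells exposed to compound for two days before reading; ratio rise marks activators and ratio drop marks inhibitors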); settings: Lamin A splicing dual RFP/GFP fluorescence reporter; series mostly up to 9.22 µM
In short: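 Dual-reporter HeLa S3 line (lamin A-EGFP minigene, DsRed2) treated with compounds 48 hrs, 0.5% DMSO final. Endpoint: EGFP/DsRed2 total intensity ratio from laser-scanning microplate cytometry.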

[9] = Counterscreen for APE1 Inhibitors: Fluorescent Dye Displacement Validation Assay (AID 1707); settings: fluorescent dye displacement from DNA; series mostly up to 57.1 µM
In short: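 Thiazole Orange displacement from dsDNA: 250 nM ThO with 50 nM TAMRA-labelled abasic-site (tetrahydrofuran) duplex in 50 mM Tris-HCl pH7.5, 50mM NaCl, 2 mM MgCl2, 0.01% Tween-20. Loss of endpoint fluorescence (ex 480 nm, em 540 nm) flags DNA binders.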

[10] = qHTS for differential inhibitors of proliferation of Plasmodium falciparum line 7G8 (AID 1815); settings: Plasmodium falciparum 7G8 proliferation inhibition; series mostly up to 28.7 µM;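 note: parasite growth measured after three days of incubation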; note: potency is the fitted concentration of half-maximal effect
[11] = qHTS for differential inhibitors of proliferation of Plasmodium falciparum line GB4 (AID 1816); settings: Potency: Plasmodium falciparum GB4 proliferation inhibition; series mostly up to 28.7 µM;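 note: parasite growth measured after 72 h incubation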; note: potency is the fitted concentration of half-maximal effect
[12] = qHTS for differential inhibitors of proliferation of Plasmodium falciparum line 3D7 (AID 1876);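 note: parasite growth measured after three days of culture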; settings: P. falciparum 3D7 proliferation inhibition; series mostly up to 28.7 µM
[13] = qHTS for differential inhibitors of proliferation of Plasmodium falciparum line Dd2 (AID 1882); settings: Potency: Plasmodium falciparum Dd2 proliferation inhibition; series mostly up to 28.7 µM; note: nearly all actives have a fitted effect of over 65% in size; note: potency is the fitted concentration of half-maximal effect
In short: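 Dd2-infected erythrocytes (0.3% parasitemia, 2.5% hematocrit final) incubated with compound 72 h at 37 C, 5% CO2; lysed with saponin/Triton buffer containing SYBR Green I, incubated overnight in the dark, then read by fluorescence (485/535 nm). Normalized to 0.29 uM artemisinin and DMSO.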

[14] = qHTS for differential inhibitors of proliferation of Plasmodium falciparum line HB3 (AID 1886); settings: Potency: Plasmodium falciparum HB3 proliferation inhibition; series mostly up to 28.7 µM;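 note: parasites grown with compound for 72 h before SYBR Green readout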
[15] = qHTS Assay for Modulators of Human Peripheral Myelin Protein 22 (PMP22) Expression/Activity (AID 1967; active = well fitted curve in the direction sought with a large enough effect in the signal ratio; the % refers to the signal ratio); settings: Cell-based PMP22 reporter, dual-color luciferase ratio, mouse Pmp22 promoter in mouse Schwann cells; series mostly up to 115 µM
In short: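 Engineered MSC80 cells, Pmp22-promoter green and EF-alpha red luciferase reporters; 24h compound treatment at 37 °C. Concentration-response fits on green, red and ratio signals, each overlap-corrected, with %Activity normalized to untreated wells.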

[16] = molecular target: Endonuclease 4 (Escherichia coli (strain K12)) (UniProt P0A6C1); assay: Counterscreen for APE1 Inhibitors: qHTS Validation Assay for Inhibitors of Endonuclease IV (AID 1708); settings: E. coli endonuclease IV, DNA cleavage fluorescence; series mostly up to 57.1 µM
In short: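 qHTS concentration-response format; LOPAC1280 tested under APE1-screen conditions. 2 nM enzyme, 15 min compound preincubation at RT, then 50 nM TAMRA/BHQ-2 abasic substrate; kinetic fluorescence read, three reads at 60 s intervals.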

[17] = measured here: cell count channel max response
[18] = measured here: lipid channel max response

CNCCC(Oc1ccc(C(F)(F)F)cc1)c1ccccc1 (stereo unspecified)
activity change, negative = inhibition ([1]; at 57.5 µM (top of the series)): 1.75% (inactive)
max response [1, 17]: -0.474%
max response [1, 18]: 3.92%
outcome [2]: inactive
Potency [3]: 10 µM (active)
Potency [4]: 2.24 µM (active)

CNCCCN1c2ccccc2CCc2ccccc21
outcome [5]: inactive
activity change, negative = inhibition ([1]; at 25.7 µM (top of the series)): -4.5% (inactive)
activity change, negative = inhibition ([1]; at 57.5 µM (top of the series)): 0.465% (inactive)
max response [1, 17]: -2.23% and 21.3%
max response [1, 18]: -6.66% and 25.9%

CC(=O)[C@H]1CC[C@H]2[C@@H]3CC[C@H]4C[C@H](O)CC[C@]4(C)[C@H]3C(=O)C[C@]12C
outcome [6]: inactive
outcome [7]: inactive
outcome [5]: inactive
outcome [8]: inactive
activity change, negative = inhibition ([1]; at 57.5 µM (top of the series)): -2.01% (inactive)
max response [1, 17]: 15.7%
max response [1, 18]: 15.5%
outcome [2]: inactive
Potency [9]: inactive
Potency [10]: inactive
Potency [11]: inactive
Potency [12]: inactive
Potency [3]: inactive
Potency [13]: inactive
Potency [14]: inactive
outcome [15]: inactive

c1ccc(C2CC2)c(OCC2=NCCN2)c1
outcome [6]: inactive
outcome [7]: inactive
outcome [5]: inactive
activity change, negative = inhibition ([1]; at 57.5 µM (top of the series)): 8.25% (inactive)
max response [1, 17]: 15.2%
max response [1, 18]: 26.1%
outcome [2]: inactive
Potency [9]: inactive
outcome [16]: inactive
Potency [11]: 12.6 µM (active)
Potency [12]: inactive
Potency [3]: inactive
Potency [4]: 8.91 µM (active)
Potency [14]: inactive

CCC1(C2=NCCN2)Cc2ccccc2O1 (stereo unspecified)
activity change, negative = inhibition ([1]; at 57.5 µM (top of the series)): -1.14% (inactive)
max response [1, 17]: -3.38%
max response [1, 18]: -2.07%
outcome [2]: inactive
Potency [9]: inactive
outcome [16]: inactive
Potency [11]: 12.6 µM (active)
Potency [12]: inactive
Potency [3]: inactive
Potency [13]: 8.91 µM (active)
Potency [4]: 3.98 µM (active)
Potency [14]: inactive

O=P1(NCCCl)OCCCN1CCCl (stereo unspecified)
activity change, negative = inhibition ([1]; at 25.7 µM (top of the series)): -0.105% (inactive)
max response [1, 17]: -5.65%
max response [1, 18]: -6.2%

c1ccc2c(c1)OCC(C1=NCCN1)O2 (stereo unspecified)
activity change, negative = inhibition ([1]; at 57.5 µM (top of the series)): 0.671% (inactive)
max response [1, 17]: 8.3%
max response [1, 18]: 9.22%
outcome [2]: inactive
Potency [9]: inactive
outcome [16]: inactive
Potency [10]: 8.91 µM (active)
Potency [3]: inactive
Potency [4]: 12.6 µM (active)

NCC(CC(=O)O)c1ccc(Cl)cc1 (stereo unspecified)
outcome [6]: inactive
outcome [7]: inactive
outcome [5]: inactive
activity change, negative = inhibition ([1]; at 57.5 µM (top of the series)): 7.61% (inactive)
max response [1, 17]: 16.5%
max response [1, 18]: 28.7%
outcome [2]: inactive
Potency [9]: inactive
outcome [16]: inactive
Potency [10]: inactive
Potency [11]: inactive
Potency [12]: inactive
Potency [3]: inactive
Potency [13]: inactive
Potency [4]: inactive
Potency [14]: inactive
